This is an account of results in PubChem BioAssay AID1851 (National Center for Advancing Translational Sciences (NCATS), 2009).

The structures appear in SMILES notation. In all, about 16,000 compounds went through this assay and about 5,800 (36%) were called active. Inconclusive results (about 23%) are left out. The call rests on the fitted dose curve; in most records, active means well fitted curve in the direction sought with a large enough effect; inconclusive means small, poorly fitted or top-dose-only effect, or effect the other way; inactive means no such curve, though single readings can be large or run the other way. The list shows a part of the results.
On the % scale 0 is the no-effect control and ±100 the full control effect.

The target of this assay is Cytochrome P450 2C19 (Homo sapiens) (UniProt P33261). In words: Cytochrome panel assay with activity outcomes. As to conditions: recombinant CYP, pro-luciferin dealkylation, luminescence, p450-cyp2c19; series mostly up to 57.1 µM; activity, negative = inhibition: at the top concentration.
Sequence of Cytochrome P450 2C19 (Homo sapiens) (P33261 whole entry, looked up): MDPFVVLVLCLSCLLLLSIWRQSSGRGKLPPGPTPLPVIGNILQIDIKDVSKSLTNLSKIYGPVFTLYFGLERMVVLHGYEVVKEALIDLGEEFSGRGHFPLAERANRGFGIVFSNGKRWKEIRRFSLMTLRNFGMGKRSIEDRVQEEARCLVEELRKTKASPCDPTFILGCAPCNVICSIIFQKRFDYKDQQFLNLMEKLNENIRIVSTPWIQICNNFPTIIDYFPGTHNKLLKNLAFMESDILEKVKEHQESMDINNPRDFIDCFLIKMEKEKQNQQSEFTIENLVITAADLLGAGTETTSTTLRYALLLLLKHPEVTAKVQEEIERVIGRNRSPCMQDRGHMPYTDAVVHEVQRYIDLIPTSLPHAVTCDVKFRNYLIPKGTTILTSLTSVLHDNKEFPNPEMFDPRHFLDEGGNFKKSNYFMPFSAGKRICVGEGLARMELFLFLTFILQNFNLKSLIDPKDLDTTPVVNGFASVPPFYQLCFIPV
For the molecule `CCCN1CCN(CCCNC(=O)Cn2nc(-c3ccc(C)cc3)ccc2=O)CC1`, the “activity, negative = inhibition” value is -22.7% (inactive).

Regarding `Cc1nc2cnc(N3CCOCC3)nc2n(C)c1=O`, the “activity, negative = inhibition” value was -28.1% (inactive). On to `C/C(=N\NC(=O)CC1N=C(Cc2ccccc2)NNC1=O)c1ccc(Cl)cc1Cl` (stereo not given), for which the AC50 is 28.2 µM (active).

With `COCC(=O)N1CCC2(CC1)CCN(C(c1ccccc1)c1ccccc1)CC2`, the “activity, negative = inhibition” value was 7.45% (inactive).

As for `Nc1nc(-c2cccc([N+](=O)[O-])c2)cc(-c2cc(-c3cccc([N+](=O)[O-])c3)nc(N)n2)n1`, the activity, negative = inhibition is 14.8% [at 11.4 µM] (inactive).

As to `Cc1noc(C)c1C(=O)N1CCC2(CCCN(C(c3ccccc3)c3ccccc3)C2)CC1`, the “activity, negative = inhibition” value was -32.8% (inactive).

Consider `Nc1nc(SCC(=O)Nc2ccccc2Sc2ccc(Cl)cc2)n[nH]1`, for which the AC50 was 0.0631 µM (active).

As to `CO[C@H]1COC(=O)C/C=C\[C@H](C)[C@@H](OC)COC(=O)[C@@H](C)COC(=O)C/C=C\[C@@H]1C`, the activity, negative = inhibition was -29.5% [at 11.4 µM] (inactive).

`O=C(O)CN(CCOCCOCCN(CC(=O)O)CC(=O)O)CC(=O)O`: the “activity, negative = inhibition” value is 9.23% (inactive).

For `CC(C)OC(=O)C1=C2SCC(=O)N2C(N)=C(C#N)C1`, the AC50 is 2.51 µM (active).

For the molecule `C=C(C)[C@@H]1CC=C(C(=O)O)CC1`, the “activity, negative = inhibition” value was -12.9% (inactive).

For the molecule `Cc1ccc(C(C(=O)NCc2ccco2)N(C(=O)CNC(=O)c2cccs2)c2ccc(C)cc2C)cc1` (stereo not given), the AC50 is 1.12 µM (active).

For `Nc1nc(N)c(CCCCc2ccccc2)c(N)n1`, the activity, negative = inhibition was -22.9% [at 11.4 µM] (inactive).

For `COc1ccccc1-c1ccc2ncnc(Nc3ccccc3)c2c1`, the AC50 was 5.01 µM (active).

Consider `O=[N+]([O-])c1ccc2c(c1)Cc1cc(N=Cc3ccc4c(c3)OCO4)ccc1-2`, for which the activity, negative = inhibition was -19.5% [at 11.4 µM] (inactive).

For `CC(C)(S)[C@H](N)C(=O)O`, the “activity, negative = inhibition” value is 4.04% [at 11.4 µM] (inactive).

With `CN(c1ccc(C(=O)NCc2ccccn2)cc1)S(C)(=O)=O`, the “activity, negative = inhibition” value was 3.47% (inactive).

As to `CC(=O)N1CCC2(CC1)CN(Cc1ccccc1)C2`, the AC50 entry is “inactive”.

As to `CN(C)C(=N)N=C(N)N`, the activity, negative = inhibition is 2.73% [at 25.6 µM] (inactive).

As a reminder, the AC50 is the concentration giving half of the maximal activity seen.

As for `CCCCC1(C)OC(=O)C(=Cc2ccc(N(CC)CC)cc2)C(=O)O1` (stereo not given), the AC50 was 10 µM (active).

As to `Cc1ccc(Oc2ccccc2/C=C2\SC(=O)N(C)C2=O)cc1`, the AC50 is 6.31 µM (active).

Consider `O=C(CN(C(=O)CSc1nc2ccccc2o1)c1cccc(F)c1)NC1CCCCC1`, for which the AC50 was 1 µM (active).

For `CCN(CC)C(=O)Cn1cnc([N+](=O)[O-])n1`, the “activity, negative = inhibition” value was -10.4% (inactive).

As to `C/C(CCC(=O)OC[C@@H]1O[C@H](C#Cc2ccccc2)C=C[C@@H]1Oc1ccc(C)cc1)=N/OC[C@@H](C)[C@H](OCc1ccccc1)C(C)C`, the activity, negative = inhibition was -30.1% [at 11.4 µM] (inactive).

As to `CC(C)c1ccccc1-n1c(SCC(=O)N2CCN(c3ccccc3)CC2)nnc1-c1cccnc1`, the AC50 was 11.2 µM (active).

For `Nc1nc(SCc2ccccc2[N+](=O)[O-])c2[nH]cnc2n1`, the AC50 is 1 µM (active).

Consider `FC(F)(F)c1ccccc1-c1nc(N2CCOCC2)c2ccccc2n1`, for which the AC50 was 15.8 µM (active).

Regarding `COc1ccccc1-c1nnc(SCc2nc3ccccc3s2)n1C`, the concentration at half-maximal activity (AC50) is 2.24 µM (active).

`CSc1nsc(SC)c1NC(=O)OCc1ccccc1`: the AC50 is 0.708 µM (active).

Regarding `CCOc1[nH]n(-c2ccc(Cl)cc2)c(=O)c1C=Nc1ccc(Cl)cc1`, the “activity, negative = inhibition” value is -3.5% (inactive).

Take `COc1ccc2[nH]cc(CCNc3ccnc(-c4ccccc4C(F)(F)F)n3)c2c1`: the AC50 was 25.1 µM (active).

Turning to `Fc1ccc(COc2ccc(Br)cc2CNCc2ccncc2)cc1`, the AC50 was 0.1 µM (active).

On to `CCNC(=O)c1ccc(-n2nc(C)cc2-c2ccccc2)cc1`, for which the AC50 was 11.2 µM (active).

Consider `CCCn1nc2cc(C(=O)NCCc3ccc(C)cc3)ccc2c1OCC`, for which the AC50 was 25.1 µM (active).

With `N#Cc1c(N)nc2c(c1-c1cccc(O)c1)CCCCCC2`, the AC50 is 7.08 µM (active).

Turning to `O=c1cnc2cnc(N3CCOCC3)nc2n1Cc1ccc(F)cc1`, the AC50 was 3.98 µM (active).

Consider `CCCS(=O)(=O)N1CCCC(C(=O)NCCCN2CCN(c3ccc(F)cc3)CC2)C1` (stereo not given), for which the “activity, negative = inhibition” value is -29.7% (inactive).

Consider `O=S(=O)(O)CCCc1cccc2ccccc12`, for which the activity, negative = inhibition was 21.3% [at 11.4 µM] (inactive).

Turning to `CC1(C)Oc2cc(N)c([N+](=O)[O-])cc2O1`, the concentration at half-maximal activity (AC50) was 10 µM (active).

Turning to `Nc1ccc(S(=O)(=O)Nc2cnc3ccccc3n2)cc1`, the AC50 entry was “inactive”.

With `O=C(N/N=C/c1cccc(OCc2ccccc2)c1)c1cccs1`, the AC50 is 5.01 µM (active).

Turning to `O=C(COc1cccc2ccccc12)N1c2ccccc2CCc2ccccc21`, the AC50 is 0.447 µM (active).

For `Cn1c(CNC(=O)Nc2ccccc2)nnc1SCc1ccccc1`, the AC50 is 7.08 µM (active).

For `COC(=O)c1sccc1-c1ccc(C(=O)Nc2cccc(Cl)c2)o1`, the AC50 is 3.16 µM (active).

For `CCN(CC)c1ncnc2c1sc1nc(C)cc(C)c12`, the AC50 is 14.1 µM (active).

As to `Cc1c(C(=O)Nc2ccc(OCc3ccccc3)cc2)cccc1[N+](=O)[O-]`, the “activity, negative = inhibition” value is 42.2% (inactive).

As for `O=C(O)CN(CCN(CC(=O)O)CC(=O)O)CC(=O)O.[Cu]`, the “activity, negative = inhibition” value is -41.9% [at 11.4 µM] (inactive).

For `CC[C@H](C)C(=O)O[C@H]1CCC=C2C=C[C@H](C)[C@H](CC[C@@H]3C[C@H](O)CC(=O)O3)[C@H]21`, the “activity, negative = inhibition” value was 4.99% (inactive).

As for `O=S(=O)(c1ccccc1)N1CCC2(CCCN(c3ncccn3)C2)CC1`, the AC50 was 0.398 µM (active).

With `O=C1CCCN1c1ccc(S(=O)(=O)Oc2cccc(Cl)c2)cc1[N+](=O)[O-]`, the AC50 was 0.501 µM (active).

Consider `Cc1nn(Cc2c(F)c(F)c(F)c(F)c2F)c(C)c1NC(=O)c1c(-c2ccccc2)nn(-c2ccccc2)c1C`, for which the AC50 is 2.24 µM (active).

As for `O=C(CCc1ccccc1)Nc1ncn[nH]1`, the “activity, negative = inhibition” value was -13.6% (inactive).

For `O=S(Cc1ccccc1)CC(O)(c1ccccc1)c1ccccc1` (stereo not given), the AC50 was 5.01 µM (active).

Consider `O=C(CN1CCN(S(=O)(=O)c2ccc(F)cc2)CC1)Nc1ccc(Cl)c(C(F)(F)F)c1`, for which the AC50 was 7.94 µM (active).

Regarding `CCCCN(C(=S)Nc1ccccc1)C1CCS(=O)(=O)C1` (stereo not given), the “activity, negative = inhibition” value is -28.8% (inactive).

Consider `O=C1c2ccccc2C(=O)N1CCSC(=S)N1CCOCC1`, for which the AC50 was 1.58 µM (active).

On to `CSc1nc(Sc2cccc(Cl)c2)c2ccccc2n1`, for which the AC50 was 6.31 µM (active).

As for `C/C(=N\OC(=O)NC1CCCCC1)c1sc(-c2ccccc2)nc1C`, the AC50 was 5.62 µM (active).

Turning to `CCCCN1CCC(COC(=O)c2cc(Cl)c(N)c3c2OCCO3)CC1`, the “activity, negative = inhibition” value was 22.2% (inactive).

Regarding `CN1CCN(c2nc(-c3cccc(C#N)c3)nc3ccccc23)CC1`, the “activity, negative = inhibition” value is -12.9% (inactive).

As for `C[C@@](N)(Cc1c[nH]c2ccccc12)C(=O)O`, the activity, negative = inhibition is 34.7% [at 11.4 µM] (inactive).

`CCc1ccccc1NC(=O)C1C(c2ccccc2)C1(Cl)Cl` (stereo not given): the AC50 is 1.78 µM (active).

Regarding `Cc1ccc(OCC(=O)NNC(=O)CCc2ccccc2)cc1`, the “activity, negative = inhibition” value is -31.3% (inactive).

For `Clc1ccccc1-c1cc(NCc2ccccc2)ncn1`, the AC50 was 7.94 µM (active).

With `Cc1cccc(OCCSCc2nc3ccccc3[nH]2)c1`, the AC50 is 2.24 µM (active).

Take `O=C(O)CCSC1=NCCN1`: the activity, negative = inhibition was 42% [at 11.4 µM] (inactive).

With `N#CCCn1nnc2ccccc21`, the “activity, negative = inhibition” value was -23.8% (inactive).

Take `O=C(O)C1CCN(c2ncnc3ccc(-c4ccccc4C(F)(F)F)cc23)CC1`: the “activity, negative = inhibition” value was 7.46% (inactive).

On to `COc1ccc2c(c1)C(c1ccc([N+](=O)[O-])cc1)=NNC(c1ccco1)=N2`, for which the AC50 was 7.08 µM (active).

For the molecule `O=S1(=O)C=C(SCc2cccc(Cl)c2)Nc2ccccc21`, the AC50 was 0.891 µM (active).

`CS(=O)(=O)N1CCC[C@@]2(CCN(C(=O)Nc3cccc(F)c3)C2)C1`: the “activity, negative = inhibition” value was -16.4% (inactive).

Consider `COc1ccc(C(=O)Nc2ccc(Cl)cc2C(=O)NCCN2CCOCC2)cc1`, for which the AC50 was 10 µM (active).

Turning to `O=c1c(-c2cccs2)nc2cncnc2n1-c1ccccc1`, the AC50 was 6.31 µM (active).

As for `Cc1ccc(CSc2nnc(C(F)(F)F)n2Cc2ccc(F)cc2)cc1`, the AC50 is 2.82 µM (active).

Consider `COc1ccc(N2CCN(S(=O)(=O)c3ccc4c(c3)CCCC4)CC2)c([N+](=O)[O-])c1`, for which the AC50 was 2 µM (active).

As to `CC12c3ccccc3C(c3ccccc31)C1C(=O)N(Cc3cccnc3)C(=O)C12` (stereo not given), the AC50 is 1.26 µM (active).

On to `O=C(O)C1(Nc2ccc(Cl)cc2)CCCC1`, for which the activity, negative = inhibition was 25.8% [at 11.4 µM] (inactive).

`CCc1ccc(N(C(=O)c2csnn2)C(C(=O)NCc2ccccc2)c2ccco2)cc1` (stereo not given): the AC50 is 3.16 µM (active).

With `COc1cccc(-c2ccc3ncnc(N4CCNCC4)c3c2)c1`, the half-maximal activity concentration (AC50) was 3.16 µM (active).

For `O=C(CCNC(=O)Cn1ccc2ccccc2c1=O)NCCCN1CCN(c2ccc(F)cc2)CC1`, the “activity, negative = inhibition” value was -10.9% (inactive).

Turning to `CC(C)[C@H](CO)Nc1nc(Nc2cc(N)cc(Cl)c2)c2ncn(C(C)C)c2n1`, the AC50 result was “inactive”.

In the case of `S=C(NCCSCc1ccc(Cl)cc1Cl)Nc1ccccc1`, the AC50 was 1.12 µM (active).

For the molecule `Cc1cccc(C(=O)NCN2CCN(c3ccccc3C#N)CC2)c1`, the AC50 result is “inactive”.

On to `CCN1C(=O)[C@H]2[C@H]3[C@H](O)[C@H](O)C/C(=N/NC(=O)OCc4ccccc4)[C@H]3CC[C@@H]2C1=O`, for which the activity, negative = inhibition is -7.17% [at 11.4 µM] (inactive).

As for `Cc1ccc(Cn2cccc(NC(=O)NC3CCCCC3)c2=O)cc1`, the AC50 is 14.1 µM (active).

With `Cc1cc(C)c(S(=O)(=O)Nc2cccc(C(F)(F)F)c2)c(C)c1`, the AC50 was 3.16 µM (active).

Take `C[C@@H](C(=O)NCc1ccccn1)[C@@H]1C[C@@]1(C)[C@@H](NC(=O)OCc1ccccc1)c1ccccc1`: the AC50 is 2.51 µM (active).

For `N#Cc1cccc(NC(=O)N2CCC3(CC2)CCN(C(=O)c2csnn2)CC3)c1`, the “activity, negative = inhibition” value was 15.6% (inactive).

Turning to `COc1ccc(-c2csc(N3C(=N)SCC3=O)n2)cc1`, the “activity, negative = inhibition” value is -31.8% (inactive).

Consider `Nc1ccccc1CCCC(=O)O`, for which the activity, negative = inhibition is -13.9% [at 11.4 µM] (inactive).
